The supplement of paper PMC10037445
Whole data set: some 2,900 compounds, median “NF-kB SEAP reporter activity, fold change vs agonist alone” near 0.99, cut for the highest 2% near 2.6. The sample holds the highest values, similar compounds and a random draw of the others, so the mix is not that of the screen.

Experiments:
RAW-Dual [1] = assay: NF-kB SEAP reporter activity, fold change vs agonist alone; cytotoxicity flag (confluency mask): not cytotoxic; higher = enhanced NF-kB activity
Method in brief: (§1)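 Library stock was pin-tooled at 50 nL into 384-well plates of RAW-Dual macrophages (50,000 cells/well, DMEM), followed 1 h later by a PRR agonist, and the cells were kept at 37 °C, 5% CO2. Supernatant collected after 20 hours was read for IRF by QuantiLuc luminescence and for NF-κB by QuantiBlue absorbance at 620 nm. Reporter activity is fold change over agonist-alone wells, and a well counted as cytotoxic when its IncuCyte confluency was below 70% of agonist controls in both mask sets.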

RAW-Dual [2] = assay: NF-kB SEAP reporter activity, fold change vs agonist alone; higher = enhanced NF-kB activity; conditions: library stock concentration (final ~1000-fold dilution): 10 mM
Method in brief: as §1

RAW-Dual [3] = assay: NF-kB SEAP reporter activity, fold change vs agonist alone; cytotoxicity flag (confluency mask): cytotoxic (confluency <70% of control); higher = enhanced NF-kB activity
Method in brief: as §1

[4] = agonist: ODN 1826 (TLR9) 0.5 ug/mL
[5] = agonist: Pam2CSK4 (TLR2/6) 0.1 ug/mL
[6] = agonist: Pam3CSK4 (TLR2/1) 0.1 ug/mL
[7] = cytotoxicity flag (confluency mask): not cytotoxic, agonist: Imiquimod (TLR7) […]
[8] = cytotoxicity flag (confluency mask): not cytotoxic, agonist: MPLA (TLR4) […]

## Cc1ccc(Sc2cncc3sc(C(N)=O)cc23)cc1 (library stock concentration (final ~1000-fold dilution): 10 mM)
RAW-Dual [1]; agonist: LPS (TLR4) 0.1 ug/mL
  NF-kB SEAP reporter activity: 2.89
RAW-Dual [1]; [4]
  NF-kB SEAP reporter activity: 2.2
RAW-Dual [1]; [5]
  NF-kB SEAP reporter activity: 1.62
RAW-Dual [1]; [6]
  NF-kB SEAP reporter activity: 3.34

## Cc1ccc(Sc2cncc3sc(C(N)=O)cc23)cc1
RAW-Dual [2]; [7]
  NF-kB SEAP reporter activity: 2.48
RAW-Dual [2]; [8]
  NF-kB SEAP reporter activity: 1.93

## CCCC(=O)Nc1cccc(NC(=O)c2ccccc2Br)c1
RAW-Dual [2]; [7]
  NF-kB SEAP reporter activity: 1.06
RAW-Dual [2]; [8]
  NF-kB SEAP reporter activity: 0.952

## O=C(CCCCCCC(=O)Nc1ccccc1)NO (library stock concentration (final ~1000-fold dilution): 10 mM)
RAW-Dual [3]; agonist: LPS (TLR4) 0.1 ug/mL
  NF-kB SEAP reporter activity: 6.47
RAW-Dual [3]; [4]
  NF-kB SEAP reporter activity: 2.34
RAW-Dual [3]; [5]
  NF-kB SEAP reporter activity: 0.808
RAW-Dual [3]; [6]
  NF-kB SEAP reporter activity: 1.86

## O=C(CCCCCCCC(=O)NCCO)NCCO (library stock concentration (final ~1000-fold dilution): 10 mM)
RAW-Dual [1]; agonist: LPS (TLR4) 0.1 ug/mL
  NF-kB SEAP reporter activity: 1.2
RAW-Dual [1]; [4]
  NF-kB SEAP reporter activity: 0.998
RAW-Dual [1]; [5]
  NF-kB SEAP reporter activity: 0.991
RAW-Dual [1]; [6]
  NF-kB SEAP reporter activity: 0.856

## CCCCCCCCCCCCCCCCCC(=O)O (library stock concentration (final ~1000-fold dilution): 10 mM)
RAW-Dual [1]; agonist: LPS (TLR4) 0.1 ug/mL
  NF-kB SEAP reporter activity: 0.849
RAW-Dual [1]; [4]
  NF-kB SEAP reporter activity: 1.02
RAW-Dual [1]; [5]
  NF-kB SEAP reporter activity: 0.95
RAW-Dual [1]; [6]
  NF-kB SEAP reporter activity: 1.17

## CCc1ccc(NC(=O)Nc2ccccc2)cc1
RAW-Dual [2]; [7]
  NF-kB SEAP reporter activity: 0.892
RAW-Dual [2]; [8]
  NF-kB SEAP reporter activity: 1.01

## O=C(CCCCCCC(=O)NO)NO (library stock concentration (final ~1000-fold dilution): 10 mM)
RAW-Dual [1]; agonist: LPS (TLR4) 0.1 ug/mL
  NF-kB SEAP reporter activity: 3.77
RAW-Dual [1]; [4]
  NF-kB SEAP reporter activity: 1.62
RAW-Dual [1]; [5]
  NF-kB SEAP reporter activity: 0.78
RAW-Dual [1]; [6]
  NF-kB SEAP reporter activity: 1.21

## CCCCCCCCCCCCCCCCCC(=O)O
RAW-Dual [2]; [7]
  NF-kB SEAP reporter activity: 0.96
RAW-Dual [2]; [8]
  NF-kB SEAP reporter activity: 1.05

## O=C(CCCCCCC(=O)Nc1ccccc1)NO
RAW-Dual [2]; cytotoxicity flag (confluency mask): cytotoxic (confluency <70% of control), agonist: Imiquimod (TLR7) […]
  NF-kB SEAP reporter activity: 2.38
RAW-Dual [2]; cytotoxicity flag (confluency mask): cytotoxic (confluency <70% of control), agonist: MPLA (TLR4) […]
  NF-kB SEAP reporter activity: 2.6

## CCc1ccc(NC(=O)Nc2ccccc2)cc1 (library stock concentration (final ~1000-fold dilution): 10 mM)
RAW-Dual [1]; agonist: LPS (TLR4) 0.1 ug/mL
  NF-kB SEAP reporter activity: 1.12
RAW-Dual [1]; [4]
  NF-kB SEAP reporter activity: 0.823
RAW-Dual [1]; [5]
  NF-kB SEAP reporter activity: 0.702
RAW-Dual [1]; [6]
  NF-kB SEAP reporter activity: 0.652

## CCCC(=O)Nc1cccc(NC(=O)c2ccccc2Br)c1 (library stock concentration (final ~1000-fold dilution): 10 mM)
RAW-Dual [1]; agonist: LPS (TLR4) 0.1 ug/mL
  NF-kB SEAP reporter activity: 0.939
RAW-Dual [1]; [4]
  NF-kB SEAP reporter activity: 0.996
RAW-Dual [1]; [5]
  NF-kB SEAP reporter activity: 0.966
RAW-Dual [1]; [6]
  NF-kB SEAP reporter activity: 1.15

## O=C(CCCCCCC(=O)NO)NO
RAW-Dual [2]; [7]
  NF-kB SEAP reporter activity: 2.03
RAW-Dual [2]; [8]
  NF-kB SEAP reporter activity: 2.57

## O=C(CCCCCCCC(=O)NCCO)NCCO
RAW-Dual [2]; [7]
  NF-kB SEAP reporter activity: 0.913
RAW-Dual [2]; [8]
  NF-kB SEAP reporter activity: 1.03

## Br.COc1cc(Br)c(Nc2nc(-c3c(C)nc4ncccn34)cs2)c(Br)c1
RAW-Dual [2]; [7]
  NF-kB SEAP reporter activity: 1.42
RAW-Dual [2]; [8]
  NF-kB SEAP reporter activity: 2.42

## Br.COc1cc(Br)c(Nc2nc(-c3c(C)nc4ncccn34)cs2)c(Br)c1 (library stock concentration (final ~1000-fold dilution): 10 mM)
RAW-Dual [1]; agonist: LPS (TLR4) 0.1 ug/mL
  NF-kB SEAP reporter activity: 1.91
RAW-Dual [1]; [4]
  NF-kB SEAP reporter activity: 1.96
RAW-Dual [1]; [5]
  NF-kB SEAP reporter activity: 0.305
RAW-Dual [1]; [6]
  NF-kB SEAP reporter activity: 0.861

## Cl.O=C1CN2Cc3c(ccc(Cl)c3Cl)NC2=N1
RAW-Dual [2]; [7]
  NF-kB SEAP reporter activity: 1.34
RAW-Dual [2]; [8]
  NF-kB SEAP reporter activity: 1.26

## Cl.O=C1CN2Cc3c(ccc(Cl)c3Cl)NC2=N1 (library stock concentration (final ~1000-fold dilution): 10 mM)
RAW-Dual [1]; agonist: LPS (TLR4) 0.1 ug/mL
  NF-kB SEAP reporter activity: 0.887
RAW-Dual [1]; [4]
  NF-kB SEAP reporter activity: 1.24
RAW-Dual [1]; [5]
  NF-kB SEAP reporter activity: 0.872
RAW-Dual [1]; [6]
  NF-kB SEAP reporter activity: 1.01
